Screen size: about 390,000 compounds; about 17,000 (4.4%) were called active. Roughly 8% stayed inconclusive and do not appear here. What follows is part of a selection rich in actives, with near analogues and random picks from the rest. Where a call stands in place of a potency, no number is given. Values without a mark were called inactive. Calls follow the shape of the dose curve; as a rule, active = well fitted inhibition curve with a large enough effect; inconclusive = small, poorly fitted or top-dose-only effect; inactive = no such curve, though single readings can be large or run the other way.
Potency is read from the fitted curve at half-maximal effect.

In the assay the target is Lysine-specific demethylase 4A (Homo sapiens) (UniProt O75164). Briefly: qHTS Assay for Inhibitors of JMJD2A-Tudor Domain. Also: nearly all actives have a fitted effect of over 50% in size. The following applies: AlphaScreen JMJD2A-Tudor / H3K4me3 peptide binding; series mostly up to 114 µM. An excerpt: JMJD2A is a jumonji-domain-containing lysine demethylase that uses Fe(II) together with 2-OG to effect oxidative demethylation of histones. Methylation is one of many […] modification that affect epigenetic transcription. […] It is proposed that the functions of JmjD2A binding to the histones, is to maintain marks after they are installed and to spread the modifications by […], establishing a self-propagating cycle for rapid methylation over a large area of chromatin. […] Thus, small molecule targeting of the JMJD2A-tudor domain interaction with its target methylhistone mark is expected to enable sophisticated experiments probing the fine regulatory pathways leading to selective demethylation of a given methyllysine locus based on the methylation state of adjacent histone marks. A quantitative high throughput AlphaScreen has been developed to identify small molecule inhibitors based on a protocol published by NCGC and SGC [4].
Lysine-specific demethylase 4A (Homo sapiens), sequence (O75164 whole entry, looked up, the tested form may be a part): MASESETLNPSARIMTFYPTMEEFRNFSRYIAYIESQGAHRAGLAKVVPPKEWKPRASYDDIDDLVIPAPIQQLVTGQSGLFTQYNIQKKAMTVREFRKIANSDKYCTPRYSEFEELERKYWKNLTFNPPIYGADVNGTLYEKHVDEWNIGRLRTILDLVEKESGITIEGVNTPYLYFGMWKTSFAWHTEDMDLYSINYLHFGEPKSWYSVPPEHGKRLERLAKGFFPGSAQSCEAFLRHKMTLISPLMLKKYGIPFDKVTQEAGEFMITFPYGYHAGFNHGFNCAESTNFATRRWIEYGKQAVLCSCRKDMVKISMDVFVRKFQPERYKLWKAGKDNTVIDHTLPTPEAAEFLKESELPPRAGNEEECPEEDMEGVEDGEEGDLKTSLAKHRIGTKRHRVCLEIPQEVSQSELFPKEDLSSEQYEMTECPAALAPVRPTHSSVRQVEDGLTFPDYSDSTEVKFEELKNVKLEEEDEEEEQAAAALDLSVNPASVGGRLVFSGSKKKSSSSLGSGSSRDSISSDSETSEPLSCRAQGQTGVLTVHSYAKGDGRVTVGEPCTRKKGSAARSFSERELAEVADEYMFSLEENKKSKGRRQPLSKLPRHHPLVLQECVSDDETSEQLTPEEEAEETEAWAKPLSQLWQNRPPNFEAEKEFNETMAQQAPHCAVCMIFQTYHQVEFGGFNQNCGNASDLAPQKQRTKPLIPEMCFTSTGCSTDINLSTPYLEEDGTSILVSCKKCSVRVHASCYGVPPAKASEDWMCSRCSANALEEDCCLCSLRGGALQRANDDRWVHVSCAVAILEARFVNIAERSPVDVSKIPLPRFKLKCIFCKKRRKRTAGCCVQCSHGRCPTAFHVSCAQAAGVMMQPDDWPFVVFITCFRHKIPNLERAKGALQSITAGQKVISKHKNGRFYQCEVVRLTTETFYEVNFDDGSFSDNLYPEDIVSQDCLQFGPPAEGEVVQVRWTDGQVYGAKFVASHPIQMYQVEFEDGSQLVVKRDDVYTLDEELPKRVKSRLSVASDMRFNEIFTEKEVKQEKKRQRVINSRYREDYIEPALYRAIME
Although AlphaScreen has significant advantages with its utility in a variety of epigenetic target assays, the primary screening data provided in this deposition should be used with caution due to the prevalence of screening artifacts. The top compound concentration tested was high (>100uM) in this assay, which increases number of actives and potential artifacts. An AlphaScreen counterscreen is highly recommended to be run against any putative actives to eliminate non-specific artifacts. Alternatively, one can use other AlphaScreen assays in PubChem to filter out promiscuous hits.
[1] Lee, J. et al. Distinct binding modes specify the recognition of methylated histone H3K4 and H4K20 by JMJD2A-tudor. Nat Struct Mol Biol. 15(1); 109-11. 2008. PMID: 18084306
[2] Yasgar, et al. Compound Management for Quantitative High-Throughput Screening. JALA. 2008 Apr;13(2):79-89. PMID: 18496600
[3] Inglese, et al. Quantitative high-throughput screening: a titration-based approach that efficiently identifies biological activities in large chemical libraries. Proc Natl Acad Sci. 1;103(31):11473-8. 2006. PMID: 16864780
[4] Quinn et al. A homogeneous method for investigation of methyl-dependent protein-protein interactions in epigenetics. Nucleic Acids Res., 38(2):e11. 2010. PMID: […]
[5] Baell,Holloway. New substructure filters for removal of pan assay interference compounds (PAINS) from screening libraries and for their exclusion in bioassays. J Med Chem. 53(7):2719-40. 2010. PMID: 20131845
NIH Molecular Libraries Probe Production Network [MLPCN]
NIH Chemical Genomics Center [NCGC]
Structural Genomics Consortium (SGC)
To each well of a 1,536w plate, 2ul of JMJD2A-Tudor (final 100nM) and 1ul biotinylated histone peptide methylated at Lys4 [b-H3(1-18)K4me3] (final 50nM) were added in 1x PBS buffer, pH 7.4, containing 0.01% Tween-20, using a nanoliter dispenser. Formation of a protein-peptide complex proceeded at room temperature for 30 min. A Kalypsys pin-tool transferred 23nl of library compound solution in DMSO to each well. Following a 30 min incubation of the protein-peptide complex with compounds at room temperature, a mixture of 40 µg/mL each streptavidin-coated donor and nickel chelate acceptor AlphaScreen beads (final 10 µg/mL) was added in a 1ul dispense for a final volume of 4ul, followed by a brief centrifugation (1000 rpm, 1 min). Plates were incubated protected from the light for 20 min at room temperature. Microplates were then read on an EnVision multilabel plate reader using the 1,536 plate HTS AlphaScreen aperture (excitation time 80 ms, measurement time 240 ms).
A general note: In qHTS, concentration-response curves come from the screen itself.
Consider `CCOC(=O)c1cc2c(=O)n3ccccc3nc2n(CCCOC)c1=NC(=O)C(C)(C)Oc1ccc(Cl)cc1`, for which the Potency result was “inactive”.
As for `CC(=O)N1CC[n+]2c(-c3ccc([N+](=O)[O-])cc3)csc21`, the figure is 7.94 µM (active).
For the molecule `O=C(CN1C(=O)CCn2nc(-c3ccccc3)cc21)NCc1ccccc1`, the Potency entry is “inactive”.
In the case of `COCCNC(=O)c1ccc2c(c1)N=C(C)c1cc(C)ccc1S2`, the Potency entry is “inactive”.
As to `COC(=O)c1ccc(NC(=O)CCc2c(C)nc3c(c(C)nn3-c3ccc(C)cc3)c2C)cc1`, the Potency entry is “inactive”.
Take `O=C(CN1C(=O)COc2ccc(S(=O)(=O)N3CCCCCC3)cc21)N1CCN(c2cccc(C(F)(F)F)c2)CC1`: the Potency entry was “inactive”.
As for `CCOCCCNCc1ccc(OCc2ccc(F)cc2)c(OC)c1`, the entry is “inactive”.
For `Cc1ccc(S(=O)(=O)N2CCN(S(=O)(=O)N3CCOCC3)CC2)cc1`, the Potency entry is “inactive”.
As for `CC(N=Cc1nc(-c2ccccc2)oc1O)c1ccccc1` (stereo not given), the figure is 79.4 µM (active); as for `CNc1ccc(NC(C)=O)cc1[N+](=O)[O-]`, “inactive”.
Turning to `CCc1ccc(NC(=O)CCCc2nnc3n(CCCOC)c(=O)c4sccc4n23)cc1`, the Potency entry was “inactive”.
Take `O=C(Nc1nc(-c2ccco2)c(-c2ccco2)s1)c1ccco1`: the Potency was 50.1 µM (active).
As to `O=C(Cc1nn[nH]n1)NCCC1=CCCCC1`, the Potency is 50.1 µM (active).
As to `COC(=O)c1ccccc1NS(=O)(=O)c1ccc2c(c1)CCCN2C(C)=O`, the Potency result is “inactive”.
Consider `COC(=O)c1c(NC(=O)CCCOc2ccccc2)sc2c1CCC(C)C2` (stereo not given), for which the Potency result is “inactive”.
For the molecule `COc1cc(OC)cc(-c2c(-c3cccs3)c3cc(-c4ccc(OC)nc4)ccc3n2C)c1`, the Potency entry was “inactive”.
On to `O=C(Nc1ccc2nc(SCC(=O)N3CCCc4ccccc43)sc2c1)c1ccc(Cl)cc1`, for which the Potency result is “inactive”.
As for `CCCCOc1ccc(CN2C(=O)C(=O)c3cc(Br)cc(C)c32)cc1OC`, the figure is 14.1 µM (active).
With `Fc1cccc(-n2ncc3c2ncn2nc(-c4ccccc4Cl)nc32)c1`, the Potency entry is “inactive”.
Take `COc1ccc(C(=O)CSc2n[nH]c(N)n2)cc1`: the Potency is 56.2 µM (active).
As for `O=C(CCS(=O)(=O)c1ccc2c(c1)NC(=O)CO2)Nc1cccc(C(F)(F)F)c1`, the entry is “inactive”; as for `Cc1ccc(CNC(=O)CSC2=Nc3ccccc3C3=NC(C)C(=O)N23)cc1` (stereo not given), “inactive”; as for `Cn1c(COc2ccccc2C(C)(C)C)nc2ccccc21`, “inactive”.
As for `COc1ccccc1CNC(=O)CCCn1c(=O)c2ccccc2n(CC(=O)Nc2ccc(C)cc2Cl)c1=O`, the entry is “inactive”.
Consider `Cc1ccc(Cn2cc(CCC(=O)NCc3ccc(OC(C)C)cc3)c3ccccc32)cc1`, for which the Potency entry is “inactive”.
`CCn1c(SCC(=O)NC2=NCCS2)nnc1C(C)NC(=O)c1ccccc1F` (stereo not given): the Potency entry was “inactive”.
Consider `Cc1cc(N2C(=O)C(=O)/C(=C(/O)c3ccccc3)C2c2cccc(Br)c2)no1` (stereo not given), for which the Potency entry was “inactive”.
As for `CCOC(=O)c1c(C)n(S(=O)(=O)c2ccc(C)cc2C)c2ccc(NS(=O)(=O)c3ccc(C)cc3C)cc12`, the entry is “inactive”; as for `CCOC(=O)c1cccc(NS(=O)(=O)c2cn(C)c(C)n2)c1`, “inactive”; as for `Cc1cccc(-n2c(SCC(N)=O)nc3c(oc4ccccc43)c2=O)c1`, “inactive”.
As for `CCC(=O)Nc1ccc(C)cc1-c1nc2ccccc2n(Cc2ccccc2)c1=O`, the entry is “inactive”.
On to `Cc1cc2c(cc1C)NC1(C[C@H]3CCC(=O)N4CC[C@@H](C1)[C@@H]34)C(=NC(C)(C)CC(C)(C)C)N2` (stereo not given in full), for which the Potency is 15.8 µM (active).
As for `CC(=O)Nc1ccc(NC(=O)C2CCCN(S(=O)(=O)c3ccc4c(c3)CCCC(=O)N4)C2)cc1` (stereo not given), the entry is “inactive”.
As for `C=CC[n+]1c(-c2ccc(C)cc2)csc1NNC(=O)Nc1ccccc1`, the figure is 28.2 µM (active); as for `CN(Cc1ccccc1)c1ccc(-c2nc(-c3ccccc3)no2)cc1[N+](=O)[O-]`, “inactive”.
As for `O=C(COC(=O)c1ccc(O)cc1)Nc1nccs1`, the entry is “inactive”; as for `O=C(CCC1CCCN(C(=O)c2ccc(F)c(F)c2)C1)N1CCN(c2ccccn2)CC1` (stereo not given), “inactive”; as for `CS(=O)(=O)N(CC(=O)NCc1ccco1)c1ccc2c(c1)OCO2`, “inactive”.
For the molecule `CC(C)c1ccc(NS(=O)(=O)c2ccc3[nH]cc(C(=O)NC4CCCC4)c(=O)c3c2)cc1`, the Potency entry is “inactive”.
As for `O=C(Nc1cccc2cccnc12)C(F)(F)F`, the entry is “inactive”; as for `COc1ccc(-c2cn3c(C)c(C(=O)Nc4cc(C)cc(C)c4)sc3n2)cc1`, “inactive”; as for `O=C(C1CC1)N1CCc2cc(Br)cc(S(=O)(=O)N3CCN(c4ccccc4F)CC3)c21`, “inactive”.
As for `CCC(CC)c1nn2cc(-c3ccccc3)nc2s1`, the entry is “inactive”.
As for `Oc1oc(-c2ccccc2Br)nc1/C=N/c1ccccn1`, the Potency entry was “inactive”.
On to `Cc1ccc(S(=O)(=O)/N=S(\C)C(C)C)cc1` (stereo not given), for which the Potency was 50.1 µM (active).
As for `O=C(CC1C(=O)N(c2ccccc2)C(=O)N1CCc1cccs1)Nc1ccc(F)cc1` (stereo not given), the Potency entry is “inactive”.
Regarding `Cc1ccc(Cl)cc1NC(=O)CCC(=O)N1CC(C)Sc2ccccc21` (stereo not given), the Potency entry was “inactive”.
For the molecule `CCc1ccc(S(=O)(=O)n2ccnc2)cc1`, the Potency entry was “inactive”.
As for `CCc1ccc(S(=O)(=O)N/N=C\c2ccc([N+](=O)[O-])o2)cc1`, the figure is 50.1 µM (active); as for `Cc1cc(OCC(=O)NCC2(N(C)C)CCCCC2)cc(C)c1Cl`, “inactive”.

(Values after PubChem BioAssay AID504339 (National Center for Advancing Translational Sciences (NCATS), 2011).)
